# WT yeast gro inh: growth inhibition of WT yeast, mitochondrial fusion screen | mitochondrial fusion phenotypic screen, WT strain | inhibition, % at 10 µM | 190,000 compounds, 2.1% hits | AID 1362; in the data active = inhibition above about 58%; tested in S. cerevisiae
# Cl transport mod: modulators of human KCC2 chloride dependent transport; KCC2 cells, thallium flux FluoZin-2 fluorescence; B-score of Tl+ flux slope (higher = more flux/activation; lower = inhibition) at 10 µM; 190,000 compounds, 2.2% hits; AID 1456;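 active = thallium flux slope and its plate-corrected score both differing from the plate sample mean at a set confidence after two filtering rounds, in either direction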;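 also: slope of fluorescence scaled to starting intensity during 10 to 20 s after thallium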
# ROMK mod: modulates human ROMK potassium channel activity; 130,000 compounds, 2% hits; AID 1918; P48048; B-score at 10 µM; Tet-inducible ROMK, thallium flux fluorescence; actives lie on both sides;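 active = signal ratio slope over the read window, or its plate-corrected B-score, at least 3 SD from the plate mean, either direction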;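 also: B-score of the F/F0 ratio slope over 7 to 12 s after thallium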
# Target sequence (P48048 whole entry, looked up): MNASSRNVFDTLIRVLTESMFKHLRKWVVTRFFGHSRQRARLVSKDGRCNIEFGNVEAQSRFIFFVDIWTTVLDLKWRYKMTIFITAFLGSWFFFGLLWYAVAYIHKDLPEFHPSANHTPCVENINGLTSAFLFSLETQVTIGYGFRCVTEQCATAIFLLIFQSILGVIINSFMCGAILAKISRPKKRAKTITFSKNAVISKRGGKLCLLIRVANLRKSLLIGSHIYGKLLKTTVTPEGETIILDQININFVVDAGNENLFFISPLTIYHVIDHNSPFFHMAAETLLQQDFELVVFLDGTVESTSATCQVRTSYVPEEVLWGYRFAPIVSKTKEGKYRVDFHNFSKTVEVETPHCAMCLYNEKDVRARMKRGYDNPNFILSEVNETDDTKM
# L major viab: Leishmania major promastigote growth inhibition. Leishmania major promastigotes, resazurin fluorescence viability. inhibition, % at 10 µM. 200,000 compounds, 9% hits. AID 1063; in the data active = inhibition above about 50%;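 also: promastigotes grown with compound for 44 hours at 28 °C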
# m-calpain inh: blocks pig calpain II enzyme activity. purified calpain II, fluorogenic peptide substrate, 30 min. inhibition, % at 16 µM. 220,000 compounds, 0.37% hits. AID 1236;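 active = inhibition above about 50%, limit read from the data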
# KCC2 sec1: confirmation of human KCC2 transport modulators; shares compounds with Cl transport mod; normalised thallium flux (F/F0 slope) at 10 µM; 3,700 compounds, 15% hits; HEK293-KCC2, thallium flux, FluoZin2 fluorescence; active compounds read high;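 active = thallium flux slope above the same plate's solvent-only control mean plus 3 SD; inconclusive = the two replicate wells disagree; inactive = no significant difference from solvent-only control wells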
# KCC2 bumet counter: bumetanide-insensitive thallium flux in KCC2 cells with ouabain, counter-screen; 3,700 compounds, 49% hits; shares compounds with Cl transport mod; normalized thallium flux at 10 µM; HEK293-KCC2 + bumetanide/ouabain, thallium flux FluoZin2; active compounds read high;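 active = thallium entry rate above the same plate's blocked-transporter control wells by more than 3 SD; inconclusive = the two repeat wells disagree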;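 also: raw slope of fluorescence over initial fluorescence between 10 and 20 s after thallium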
# KCC2 secondary2: confirmation of human KCC2 transport modulators | shares compounds with Cl transport mod | HEK293-KCC2, thallium flux FluoZin2 fluorescence; actives lie on both sides; F/F0 rise rate, 10–20 s post-thallium | normalized thallium flux at 10 µM | 3,700 compounds, 23% hits;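 active = thallium flux slope more than 3 SD above or below the plate's solvent-only control mean, mostly below; inconclusive = the two repeat wells disagreed; inactive = no significant shift from solvent-only controls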
# HEK counter1: counter-screen for KCC2 modulators: effect in parental HEK293 cells; thallium flux rate (normalised fluorescence) at 10 µM; AID 1716; shares compounds with Cl transport mod; thallium flux FluoZin2, ouabain; baseline-ratio fluorescence slope, 10–20 s after thallium; 3,700 compounds, 46% hits;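 active = thallium flux rate significantly above the same plate's solvent-only control wells, beyond their mean plus 3 SD; inconclusive = the two replicate wells gave conflicting results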
# KCC2 retest ouab: confirmation of human KCC2 modulators with ouabain. raw Tl+ flux slope (below DMSO = inhibition, above = activation) at 10 µM. HEK293-KCC2, thallium flux FluoZin2 fluorescence; bidirectional: low = inhibitor, high = activator. 3,700 compounds, 48% hits. AID 1717. shares compounds with Cl transport mod;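 active = thallium flux slope beyond 3 SD from same-plate DMSO control mean in most replicates, usually higher, sometimes lower; inconclusive = repeat tests gave conflicting results; inactive = no significant difference from controls in most replicates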;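 also: slope of initial-normalized fluorescence between seconds 10 and 20 after thallium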
# HEK counter2: parental HEK flux effect, counter-screen 2. shares compounds with Cl transport mod. HEK293 parental, thallium flux FluoZin-2 fluorescence slope. thallium flux slope at 10 µM. 3,700 compounds, 33% hits. AID 1718;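 active = thallium flux slope above the same plate's solvent-control mean plus 3 SD in both duplicate wells; inconclusive = duplicate wells that disagreed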;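 also: run without ouabain in cells lacking the KCC2 cotransporter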
# Hits are given with their value; i = inactive; ? = inconclusive; nt = no result given. An excerpt weighted towards active compounds, which were near 12% of everything screened.
SMILES,WT yeast gro inh,Cl transport mod,ROMK mod,L major viab,m-calpain inh,KCC2 sec1,KCC2 bumet counter,KCC2 secondary2,HEK counter1,KCC2 retest ouab,HEK counter2
COc1cc(/C=C2/SC(=S)N(C)C2=O)ccc1OC(=O)c1ccco1,i,i,nt,i,i,nt,nt,nt,nt,nt,nt
O=C(NN=C1CCCC1)c1sc2ccccc2c1Cl,i,10.6,i,i,i,i,0.0226,i,0.0219,?,0.019
O=C(CSCc1nc2ccccc2[nH]1)Nc1ccc2ccccc2c1,i,i,nt,i,i,nt,nt,nt,nt,nt,nt
O=C(CSCc1ccc(Cl)cc1)Nc1cc([N+](=O)[O-])ccc1O,i,-3.4,i,i,i,i,i,0.022,0.00623,0.0144,0.0083
O=c1oc2ccccc2c(Nc2cc3ccccc3cc2O)c1[N+](=O)[O-],i,-4.3,i,i,i,i,i,?,i,0.016,0.0083
Cc1c(N=C2Nc3cccc4cccc2c34)c(=O)n(-c2ccccc2)n1C,i,-2.9,nt,i,i,?,i,0.026,i,0.016,i
O=C(NC(=S)Nc1ccccn1)c1ccccc1,nt,9.13,i,nt,i,i,0.0173,i,?,0.0271,i
CC(=O)OCC1OC(c2ccccc2)C(OC(C)=O)C(OC(C)=O)C1OC(C)=O (configuration not stated),i,4.3,nt,i,i,i,i,?,i,i,i
CCCNC(=O)CSc1nc2ccccc2c(=O)n1CCC,i,i,i,i,i,nt,nt,nt,nt,nt,nt
COc1ccc(CCCC(=O)NC2CCCCC2)cc1,nt,i,nt,i,i,nt,nt,nt,nt,nt,nt
COc1ccc(C2C(C#N)=C(N)Oc3cc(C)n(Cc4ccncc4)c(=O)c32)cc1 (configuration not stated),i,i,i,i,i,nt,nt,nt,nt,nt,nt
COc1ccccc1C(=O)NNC(=O)C(=O)NC(C)(C)C,i,34,nt,i,i,i,0.042,0.044,0.03,0.043,0.029
CCOc1ccc(NC(=O)c2ccccc2OC)cc1,i,-4.7,nt,i,i,i,i,i,i,i,i
c1ccc2sc(SN3CCOCC3)nc2c1,i,2.82,nt,i,i,i,0.013,i,0.0113,i,?
COC(=O)C1CC(=O)c2ccsc2C1 (configuration not stated),i,i,i,i,i,nt,nt,nt,nt,nt,nt
O=C(Nc1nc(-c2ccccn2)cs1)c1ccc([N+](=O)[O-])o1,nt,i,nt,nt,i,nt,nt,nt,nt,nt,nt
O=C1CCSc2ccc(Cl)cc2N1Cc1cccc(Cl)c1,i,nt,nt,i,i,nt,nt,nt,nt,nt,nt
O=C(c1ccco1)N1CCN(C(=S)NC2CC3CCC2C3)CC1 (configuration not stated),i,i,i,i,i,nt,nt,nt,nt,nt,nt
CCOC(=O)c1ccc(NC(=O)CC2C(=O)N(c3ccc(F)cc3)C(=O)N2CCC(C)C)cc1 (configuration not stated),i,-3.5,i,i,i,i,i,i,i,i,i
Nc1nonc1C(=O)NCCN=Cc1cc(Cc2ccccc2)cc(Br)c1O,i,nt,i,i,i,nt,nt,nt,nt,nt,nt
CC/C(=N/Nc1ccccc1)c1cnnc(-c2ccccc2)n1,i,2.7,i,i,i,i,i,i,i,i,i
COc1ccccc1C(=O)NC(C)C(c1cccs1)N1CCOCC1 (configuration not stated),i,i,i,i,i,nt,nt,nt,nt,nt,nt
CCOc1cc(C(=O)Nc2nnc(CC)s2)ccc1OCC(=O)N1CCOCC1,i,i,nt,i,i,nt,nt,nt,nt,nt,nt
Cc1[nH]c2ccccc2c1C(C[N+](=O)[O-])c1cccc(O)c1 (configuration not stated),i,i,i,i,i,nt,nt,nt,nt,nt,nt
CCCCC(=O)Nc1nn(CCC)c2nc3ccccc3cc12,i,-3.8,nt,i,i,i,i,i,i,i,i
CC(C)(C)C(=O)NC(=S)N1CCc2ccccc21,i,22,nt,i,i,0.024,0.1,0.052,?,0.066,0.037

# Compound activity: PubChem, several laboratories
